Source: PubChem BioAssay (EPA / NIEHS)
The source made the active and inactive calls. How the source made its calls: active means hit-call score of the fitted dose curve at least 0.9, where 1 is the maximum; inactive means score below 0.9.

Columns and labels:
Conditions in all cases: mRNA level, 48 h; actives raise or lower the signal
[1] = read-out: Cytochrome P450 7A1 (Homo sapiens) (UniProt P22680); assay: LTEA_HepaRG_CYP7A1: Life Technologies and Expression Analysis (LTEA) Assay for Cytochrome P450 7A1 (CYP7A1) using HepaRG (AID 2283496)
In short: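 HepaRG cells plated 48 h, then switched to serum-free induction medium and exposed in duplicate for 48 h to 8-point half-log series from 100 uM in 0.5% DMSO. CYP7A1 mRNA by qRT-PCR (TaqMan), normalized to ACTB/GAPDH/POLR2A; bidirectional fit versus DMSO.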

[2] = read-out: Glutathione S-Transferase (GSTA2), GSTA2 (gene 2939); assay: LTEA_HepaRG_GSTA2: Life Technologies and Expression Analysis (LTEA) Assay for Glutathione S-Transferase (GSTA2) using HepaRG (AID 2283497)
In short: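 HepaRG, 48 h dosing, 8-pt half-log CRC from 100 uM, 0.5% DMSO vehicle, n=2; RNA → Fluidigm TaqMan qRT-PCR; GSTA2 vs ACTB/GAPDH/POLR2A; gain/loss fit vs DMSO.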

[3] = read-out: Glutamate-cysteine ligase catalytic (GCLC), GCLC (gene 2729); assay: LTEA_HepaRG_GCLC: Life Technologies and Expression Analysis (LTEA) Assay for Glutamate-cysteine ligase catalytic (GCLC) using HepaRG (AID 2283498)
In short: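 Read-out is GCLC transcript level by Fluidigm-based TaqMan qRT-PCR, normalized to three housekeeping genes and fitted in both directions relative to 0.5% DMSO. Human HepaRG cells received chemicals for 48 h, up to 100 uM.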

[4] = read-out: growth arrest and DNA damage 45 (GADD45G), GADD45G (gene 10912); assay: LTEA_HepaRG_GADD45G: Life Technologies and Expression Analysis (LTEA) Assay for growth arrest and DNA damage 45 (GADD45G) using HepaRG (AID 2283499)
In short: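 Human hepatic HepaRG line treated 48 h with chemicals (eight concentrations, half-log steps from 100 uM); transcript induction or repression of GADD45G scored by qRT-PCR versus DMSO vehicle.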

[5] = read-out: Glutamate-cysteine ligase regulatory (GCLM), GCLM (gene 2730); assay: LTEA_HepaRG_GCLM: Life Technologies and Expression Analysis (LTEA) Assay for Glutamate-cysteine ligase regulatory (GCLM) using HepaRG (AID 2283500)
In short: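 Cells were plated, cultured 48 h, switched to serum-free induction medium, then dosed in duplicate for 48 h at eight half-log concentrations up to 100 uM. RNA was then profiled by qRT-PCR; gain or loss versus DMSO was fitted.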

[6] = read-out: Glutathione S-transferase M3 (GSTM3), GSTM3 (gene 2947); assay: LTEA_HepaRG_GSTM3: Life Technologies and Expression Analysis (LTEA) Assay for Glutathione S-transferase M3 (GSTM3) using HepaRG (AID 2283501)
In short: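 Changes in GSTM3 expression, an oxidative-stress marker, were scored by bidirectional curve fitting against 0.5% DMSO vehicle. Human HepaRG cultures received chemicals for 48 h in duplicate, highest concentration 100 uM with half-log dilutions.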

[7] = read-out: Heat shock 70 kDa protein 1 (HSPA1A), gene 3303; assay: LTEA_HepaRG_HSPA1A: Life Technologies and Expression Analysis (LTEA) Assay for Heat shock 70 kDa protein 1 (HSPA1A) using HepaRG (AID 2283502)
In short: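 Readout is HSPA1A transcript level by microfluidic qRT-PCR, normalized to three housekeeping genes and analysed for gain or loss of signal relative to 0.5% DMSO. Human HepaRG cultures received test chemicals for 48 h at up to 100 uM.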

[8] = read-out: 3-Hydroxy-3-Methylglutaryl-CoA Synthase 2 (HMGCS2), HMGCS2 (gene 3158); assay: LTEA_HepaRG_HMGCS2: Life Technologies and Expression Analysis (LTEA) Assay for 3-Hydroxy-3-Methylglutaryl-CoA Synthase 2 (HMGCS2) using HepaRG (AID 2283504)
In short: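 Expression of HMGCS2 in human HepaRG liver cells is measured by qRT-PCR 48 h after dosing (highest 100 uM, half-log series, 0.5% DMSO). Values come from bidirectional concentration-response fitting with DMSO as baseline.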

[9] = read-out: HGF (gene 3082); assay: LTEA_HepaRG_HGF: Life Technologies and Expression Analysis (LTEA) Assay for Hepatocyte Growth Facto (HGF) using HepaRG (AID 2283505)
In short: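 Gain or loss of HGF mRNA in human HepaRG liver cells after 48 h chemical exposure; eight concentrations up to 100 uM with 0.5% DMSO vehicle, quantified by TaqMan qRT-PCR.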

[10] = read-out: Insulin Like Growth Factor 1 (IGF1), IGF1 (gene 3479); assay: LTEA_HepaRG_IGF1: Life Technologies and Expression Analysis (LTEA) Assay for Insulin Like Growth Factor 1 (IGF1) using HepaRG (AID 2283506)
In short: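 HepaRG, plated 48 h, then switched to serum-free induction media; test chemical 8-pt half-log from 100 uM (0.5% DMSO), duplicate, 48 h. Lysis in RLT, TaqMan qRT-PCR, norm. ACTB/GAPDH/POLR2A. Bidirectional fit vs DMSO.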

[11] = read-out: Intercellular Adhesion Molecule 1 (ICAM1), ICAM1 (gene 3383); assay: LTEA_HepaRG_ICAM1: Life Technologies and Expression Analysis (LTEA) Assay for Intercellular Adhesion Molecule 1 (ICAM1) using HepaRG (AID 2283507)
In short: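 Gain or loss of transcript in HepaRG hepatic cells is quantified by qRT-PCR after 48 h chemical exposure (up to 100 uM, half-log steps), with DMSO as baseline.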

[12] = read-out: Insulin-like growth factor-binding protein 1 (IGFBP1), IGFBP1 (gene 3484); assay: LTEA_HepaRG_IGFBP1: Life Technologies and Expression Analysis (LTEA) Assay for Insulin-like growth factor-binding protein 1 (IGFBP1) using HepaRG (AID 2283508)
In short: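 mRNA induction or loss was quantified by qRT-PCR after 48 h chemical exposure of human HepaRG cells, with 0.5% DMSO as vehicle and baseline. Concentration-response over eight points up to 100 uM.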

[13] = read-out: Interleukin 6 (IL6), IL6 (gene 3569); assay: LTEA_HepaRG_IL6: Life Technologies and Expression Analysis (LTEA) Assay for Interleukin 6 (IL6) using HepaRG (AID 2283509)
In short: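 HepaRG, ~100,000 cells/well, 48 h pre-culture; serum-free induction medium; cmpd 8-pt half-log from 100 uM, 0.5% DMSO, duplicate, 48 h. Lysis in RLT, TaqMan qRT-PCR; gain or loss vs DMSO.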

[14] = read-out: Interleukin 6 Receptor (IL6R), IL6R (gene 3570); assay: LTEA_HepaRG_IL6R: Life Technologies and Expression Analysis (LTEA) Assay for Interleukin 6 Receptor (IL6R) using HepaRG (AID 2283510);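 on AC50: differentiated human HepaRG liver cells in serum-free induction medium; TaqMan qRT-PCR signal normalized to ACTB GAPDH and POLR2A housekeeping genes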
In short: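 Readout is IL6R transcript level by TaqMan qRT-PCR, normalized to three housekeeping genes and fitted bidirectionally against 0.5% DMSO controls. Human HepaRG cells received chemicals for 48 h in serum-free induction medium, highest concentration 100 uM.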

[15] = read-out: Potassium channel subfamily K member 1 (KCNK1), KCNK1 (gene 3775); assay: LTEA_HepaRG_KCNK1: Life Technologies and Expression Analysis (LTEA) Assay for Potassium channel subfamily K member 1 (KCNK1) using HepaRG (AID 2283511)
In short: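 Gain or loss of KCNK1 mRNA is the read-out, quantified by qRT-PCR against three housekeeping genes after 48 h chemical treatment of human HepaRG liver cells. Concentrations ran from 100 uM downward in half-log steps, vehicle 0.5% DMSO.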

[16] = read-out: Keratin 19 (KRT19), KRT19 (gene 3880); assay: LTEA_HepaRG_KRT19: Life Technologies and Expression Analysis (LTEA) Assay for Keratin 19 (KRT19) using HepaRG (AID 2283512)
In short: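 Gene-expression endpoint in the human liver line HepaRG after 48 h exposure to up to 100 uM test chemical with 0.5% DMSO vehicle; KRT19 mRNA by qRT-PCR, analyzed bidirectionally versus DMSO.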

[17] = read-out: JUN Transcription Factor, JUN (gene 3725); assay: LTEA_HepaRG_JUN: Life Technologies and Expression Analysis (LTEA) Assay for JUN Transcription Factor using HepaRG (AID 2283513)
In short: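 Cells plated 48 h, medium switched to serum-free induction medium, then dosed 48 h (100 uM top, half-log dilutions, 0.5% DMSO). RNA isolated; JUN measured by qRT-PCR against three housekeeping genes; gain or loss fitted relative to DMSO.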

[18] = read-out: Lipase C (LIPC), LIPC (gene 3990); assay: LTEA_HepaRG_LIPC: Life Technologies and Expression Analysis (LTEA) Assay for Lipase C (LIPC) using HepaRG (AID 2283514)
In short: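 Read-out is LIPC transcript level by TaqMan qRT-PCR, normalized to three housekeeping genes, after 48 h chemical treatment of human HepaRG liver cells. Curves span eight concentrations topping at 100 uM; activity in either direction scored relative to 0.5% DMSO.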

[19] = read-out: Lipoprotein lipase (LPL), LPL (gene 4023); assay: LTEA_HepaRG_LPL: Life Technologies and Expression Analysis (LTEA) Assay for Lipoprotein lipase (LPL) using HepaRG (AID 2283515)
In short: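 Read-out is LPL transcript level by qRT-PCR, normalized to three housekeeping genes and fitted bidirectionally against the DMSO control. Human HepaRG cells received chemicals for 48 h at up to 100 uM.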

[20] = read-out: Hypoxia-inducible factor 1-alpha (Homo sapiens) (UniProt Q16665); assay: LTEA_HepaRG_HIF1A: Life Technologies and Expression Analysis (LTEA) Assay for Hypoxia-inducible factor 1 (HIF1A) Trancription factor using HepaRG (AID 2283503)
In short: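 Differentiated HepaRG cells in serum-free induction medium exposed 48 h, in duplicate, to 8-point half-log series from 100 uM in 0.5% DMSO. HIF1A mRNA measured by TaqMan qRT-PCR, normalized to ACTB/GAPDH/POLR2A, fitted bidirectionally versus DMSO.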

Measured: AC50

Hypoxia-inducible factor 1-alpha (Homo sapiens), sequence (Q16665 whole entry, looked up): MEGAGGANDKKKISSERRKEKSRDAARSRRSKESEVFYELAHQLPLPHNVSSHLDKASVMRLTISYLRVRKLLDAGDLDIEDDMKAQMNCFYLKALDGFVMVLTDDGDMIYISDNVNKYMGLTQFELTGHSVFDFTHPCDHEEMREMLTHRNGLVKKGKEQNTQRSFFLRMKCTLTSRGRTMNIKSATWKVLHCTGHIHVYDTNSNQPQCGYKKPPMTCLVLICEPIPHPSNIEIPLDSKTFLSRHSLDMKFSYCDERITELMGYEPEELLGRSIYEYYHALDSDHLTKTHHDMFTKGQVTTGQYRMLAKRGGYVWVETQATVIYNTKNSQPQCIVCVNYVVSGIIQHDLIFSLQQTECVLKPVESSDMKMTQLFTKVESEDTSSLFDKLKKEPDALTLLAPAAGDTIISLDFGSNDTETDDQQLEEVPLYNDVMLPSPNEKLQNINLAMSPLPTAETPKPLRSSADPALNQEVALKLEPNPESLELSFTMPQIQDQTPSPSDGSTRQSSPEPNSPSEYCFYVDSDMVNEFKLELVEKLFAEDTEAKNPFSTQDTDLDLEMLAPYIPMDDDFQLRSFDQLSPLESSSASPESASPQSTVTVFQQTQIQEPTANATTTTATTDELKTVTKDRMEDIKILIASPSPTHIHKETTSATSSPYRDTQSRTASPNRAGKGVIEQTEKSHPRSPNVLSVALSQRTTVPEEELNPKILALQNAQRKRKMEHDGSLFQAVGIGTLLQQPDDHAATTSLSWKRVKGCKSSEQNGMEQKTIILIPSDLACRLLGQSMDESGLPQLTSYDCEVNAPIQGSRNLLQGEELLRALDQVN

Cc1cccc(N)c1N
active: [1] 46 µM | [2] 50 µM | [4] 50 µM | [8] 50 µM | [10] 50 µM | [12] 22.9 µM | [16] 21.3 µM | [18] 58.7 µM | [19] 35.8 µM
not listed: [20]
inactive: all other assays above

CCCCCCCCCCCCCN1CC(C)OC(C)C1 (stereo not given)
not listed: [17]
inactive: all other assays above

Cc1ccc(N)c(N)c1
active: [2] 28.9 µM | [16] 32.8 µM
not listed: [17] | [20]
inactive: all other assays above

COc1cc(C=O)cc2c1[C@H](COC(N)=O)[C@]1(OC(C)=O)ON2C[C@H]2[C@@H]1N2C(C)=O
inactive: [5] | [6] | [7] | [9] | [15] | [18]
active: [1] 0.417 µM | [2] 1.06 µM | [3] 0.312 µM | [4] 21.8 µM | [20] 3.94 µM | [8] 0.827 µM | [10] 0.5 µM | [11] 1.31 µM | [12] 4.86 µM | [13] 1.52 µM | [14] 24.7 µM | [16] 1.49 µM | [17] 5 µM | [19] 0.272 µM

O=C1CCCO1
active: [2] 50 µM | [3] 9.92 µM | [8] 50 µM | [19] 50 µM
not listed: [12] | [17]
inactive: all other assays above

Clc1ccc(Cl)c(Cl)c1
active: [1] 50 µM | [2] 84 µM | [3] 9.92 µM | [8] 50 µM | [19] 50 µM
not listed: [17] | [20]
inactive: all other assays above

CC(C)(OOC(C)(C)c1ccccc1)c1ccccc1
not listed: [12] | [17]
inactive: all other assays above
